Measured values reported in PubChem BioAssay (NCATS).
Inconclusive results are not listed. A call without a number means that no potency is given here. For part of these data: Potency and affinity values are given separately. The source made the active and inactive calls.

Key:
[1] = Ebola virus entry assay, reporter ratio channel; AC50: Channel type: primary unless noted; outcome: Channel type: primary unless noted
[2] = Ebola virus entry assay, blue channel (ratio component)
[3] = Ebola virus entry cell assay, ratio channel
[4] = qHTS assay for measurement of the activity of small molecule inhibitors on Zika virus induced Caspase-3 activity in human iPSC derived neural progenitor cells (hNPCs) (AID 1224857; active = well fitted curve in the direction sought with a large enough effect; an effect the other way counts as inactive or inconclusive; note: nearly all actives have a fitted effect of over 65% in size)
Outline: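 Zika virus (2 FFU/cell) infection of human iPSC-derived NPCs, 6 h, following 1 h compound preincubation. Read-out: Caspase-Glo 3/7 luminescence.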

[5] = qHTS assay for measurement of the activity of small molecule inhibitors on Zika virus induced Caspase-3 activity in human astrocytoma cells (AID 1224859; active = well fitted curve in the direction sought with a large enough effect; an effect the other way counts as inactive or inconclusive)
Outline: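 Caspase activation in ZIKV-infected SNB-19 cells (2 FFU/cell, 6 h) measured by Caspase-Glo 3/7 luminescence after 30 min RT; compound pre-incubated 1 h; normalised to uninfected and infected controls.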

[6] = High-throughput drug toxicity screening in the BPDCN cell line Gen2.2 (AID 1224824); conditions: Gen2.2 BPDCN cells; at 45.8 µM (top of the series) unless noted;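 note: cells exposed to compounds for 48 h before reading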
Outline: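 Seed 500 exponentially growing Gen2.2 cells/well; add compounds by pin tool; incubate 48 h, 37 °C, 5% CO2; add CellTiter-Glo, 15 min RT; read luminescence. % activity vs DMSO (100%) and bortezomib (0%).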

[7] = High-throughput drug toxicity screening in the BPDCN cell line Cal-1 (AID 1224825); conditions: Cal-1 BPDCN cell viability, qHTS; at 45.8 µM (top of the series) unless noted
Outline: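 Cal-1 cells, 500 per well in phenol-red-free RPMI with 10% FBS, exposed to compounds for 48 hours at 37C, 5% CO2. Viability read by CellTiter-Glo luminescence; percent activity normalized to DMSO (100%) and 9.2 uM bortezomib final (0%).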

[8] = Immunotoxin (HA22) sensitization/mitigation study. Vehicle arm (PBS) (AID 1159510)
[9] = Immunotoxin (SS1P) sensitization/mitigation study. Vehicle arm (DMEM) (AID 1159513)
[10] = qHTS Screen of the MIPE 4.0 Collection Against Ewings Sarcoma (TC32) (AID 1259256; active = well fitted curve in the direction sought with a large enough effect; an effect the other way counts as inactive or inconclusive; note: nearly all actives have a fitted effect of over 45% in size)
Outline: (§1)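 Viability screen: 48 h incubation at 37C, 95% humidity, 5% CO2 with serially titrated compound, followed by CellTiter-Glo readout.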

[11] = qHTS assay to identify small molecule inhibitors of chordoma cells - UCH-1 (AID 1259355; active = well fitted curve in the direction sought with a large enough effect; an effect the other way counts as inactive or inconclusive; note: nearly all actives have a fitted effect of over 55% in size)
Outline: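 Cells (800/well) were seeded and left overnight at 37 C, 5% CO2, then treated with drugs at 15 concentrations plus a combination mix of auranofin, camptothecin, doxorubicin, rubitecan and topotecan. Viability after 48hr was read by CellTiter-Glo luminescence.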

[12] = P-glycoprotein substrates identified in KB-3-1 adenocarcinoma cell line, qHTS therapeutic library screen (AID 1346986; active = well fitted curve in the direction sought with a large enough effect; an effect the other way counts as inactive or inconclusive; note: nearly all actives have a fitted effect of over 60% in size); conditions: KB-3-1 parental cells viability, CellTiter-Glo, 72 h; at 44.5 µM (top of the series) unless noted
Outline: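 KB-3-1 parental and colchicine-selected P-gp-overexpressing KB-8-5-11 cells (colchicine omitted during assay), 500 cells/well, dosed in dose-response for 72 h at 37 °C; CellTiter-Glo luminescence. Cytotoxic: curve class -1.1 to -2.4, max response >50%, AC50 < 10 uM.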

[13] = qHTS Screen of the MIPE 4.0 Collection Against Ewings Sarcoma (RDES) (AID 1259252; active = well fitted curve in the direction sought with a large enough effect; an effect the other way counts as inactive or inconclusive; note: nearly all actives have a fitted effect of over 35% in size)
Outline: as §1

[14] = qHTS Screen of the MIPE 4.0 Collection Against Ewings Sarcoma (TC71) (AID 1259253; active = well fitted curve in the direction sought with a large enough effect; an effect the other way counts as inactive or inconclusive; note: nearly all actives have a fitted effect of over 40% in size)
Outline: as §1

[15] = qHTS Screen of the MIPE 4.0 Collection Against Ewings Sarcoma (EW8) (AID 1259255; active = well fitted curve in the direction sought with a large enough effect; an effect the other way counts as inactive or inconclusive; note: nearly all actives have a fitted effect of over 35% in size)
Outline: as §1

## NC(=O)c1cnccn1
[1]
  outcome: inactive
[2]
  outcome: inactive
[3]
  outcome: inactive

## C=CCC1([C@H](C)CCC)C(=O)NC(=O)NC1=O
[1]
  outcome: inactive
[2]
  outcome: inactive
[3]
  outcome: inactive
[4]
  outcome: inactive
[5]
  outcome: inactive

## CCc1cc(C(N)=S)ccn1
[1]
  outcome: inactive
[2]
  outcome: inactive
[3]
  outcome: inactive

## C[C@]12CCC(=O)C=C1CC[C@@H]1[C@H]3CC[C@](C)(O)[C@@]3(C)CC[C@@H]12
[1]
  outcome: inactive
[2]
  outcome: inactive
[6]
  cell viability, % of control (lower = more cytotoxic): 95.2% [at 92.2 µM]
[7]
  viability (% of control): 93.9% [at 92.2 µM]
[4]
  outcome: inactive
[5]
  outcome: inactive

## Cn1nnc2c(C(N)=O)ncn2c1=O
[1]
  outcome: inactive
[2]
  outcome: inactive
[3]
  outcome: inactive

## CN(C)CCOc1ccc(/C(=C(/CCCl)c2ccccc2)c2ccccc2)cc1
[1]
  outcome: inactive [Channel type: confirmation]
[2]
  outcome: inactive
[3]
  AC50: 3.55 µM (active)

## CNNCc1ccc(C(=O)NC(C)C)cc1
[1]
  outcome: inactive
[2]
  outcome: inactive
[3]
  outcome: inactive

## C[N+]1(C)[C@@H]2CC(OC(=O)[C@H](CO)c3ccccc3)C[C@H]1[C@@H]1O[C@@H]12 (some centres undefined)
[1]
  outcome: inactive
[2]
  outcome: inactive
[4]
  outcome: inactive

## CCCc1nn(C)c2c(=O)[nH]c(-c3cc(S(=O)(=O)N4CCN(C)CC4)ccc3OCC)nc12
[1]
  outcome: inactive
[2]
  outcome: inactive
[8]
  Potency: inactive
[9]
  Potency: inactive

## O=C(O)CCCc1ccc(N(CCCl)CCCl)cc1
[1]
  outcome: inactive
[2]
  outcome: inactive
[3]
  outcome: inactive
[6]
  cell viability, % of control (lower = more cytotoxic): 84.6%
[7]
  viability (% of control): 11.8%
[4]
  outcome: inactive
[5]
  outcome: inactive
[10]
  Potency: inactive
[11]
  outcome: inactive
[12]
  outcome: inactive

## CN1C(=O)COc2c(C(=O)NC3CN4CCC3CC4)cc(Cl)cc21 (centres undefined)
[1]
  outcome: inactive
[2]
  outcome: inactive
[6]
  cell viability, % of control (lower = more cytotoxic): 212%
[7]
  viability (% of control): 120%
[4]
  outcome: inactive
[5]
  outcome: inactive
[13]
  Potency: inactive
[14]
  Potency: inactive
[15]
  outcome: inactive
[10]
  Potency: inactive
[11]
  outcome: inactive
